From PubChem BioAssay (NCATS) come the findings set out here.

Records with an inconclusive call do not appear. A number with no mark means an inactive call. Active and inactive are the calls of the source. Calls follow the shape of the dose curve; as a rule, active = well fitted inhibition curve with a large enough effect; inconclusive = small, poorly fitted or top-dose-only effect; inactive = flat fitted curve, though single readings scatter.

For experiment [1], the system named is HB3. The experiment can be described thus: qHTS profiling for inhibitors of Plasmodium falciparum proliferation (AID 504749). The conditions noted are these: P. falciparum in erythrocytes, SYBR Green DNA, 72 h; series mostly up to 28.7 µM. In a few lines: (§1)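 Readout was DNA-dye fluorescence from lysed cultures, ex 485/em 535 nm. Parasitized red cells had grown 72 h with compound; data scaled between 0.29 uM artemisinin and DMSO wells and corrected using vehicle-only plates.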

For experiment [2], the system named is ICS. The experiment is described as above. The conditions noted are these: P. falciparum in erythrocytes, SYBR Green DNA, 72 h; series mostly up to 28.7 µM. In a few lines: as §1
Experiment [3] concerns JCK. Described as above. The conditions noted are these: P. falciparum in erythrocytes, SYBR Green DNA, 72 h; series mostly up to 28.7 µM. In a few lines:
as §1

For experiment [4], the system named is N140. The experiment is described as above. The conditions noted are these: P. falciparum in erythrocytes, SYBR Green DNA, 72 h; series mostly up to 28.7 µM. In a few lines: as §1
Experiment [5] has as its system P93_24. Described as above. The conditions noted are these: P. falciparum in erythrocytes, SYBR Green DNA, 72 h; series mostly up to 28.7 µM. In a few lines:
as §1

Experiment [6] deals with P94_40. The experiment is described as above. The conditions noted are these: P. falciparum in erythrocytes, SYBR Green DNA, 72 h; series mostly up to 28.7 µM. In a few lines:
as §1

Experiment [7] relates to PAD. Described as above. The conditions noted are these: P. falciparum in erythrocytes, SYBR Green DNA, 72 h; series mostly up to 28.7 µM. In a few lines: as §1
Experiment [8] relates to PC15. Described as above. The conditions noted are these: P. falciparum in erythrocytes, SYBR Green DNA, 72 h; series mostly up to 28.7 µM. In a few lines:
as §1

The test system of experiment [9] is PC26. Described as above. The conditions noted are these: P. falciparum in erythrocytes, SYBR Green DNA, 72 h; series mostly up to 28.7 µM. In a few lines:
as §1

Experiment [10] concerns PC49. The experiment is described as above. The conditions noted are these: P. falciparum in erythrocytes, SYBR Green DNA, 72 h; series mostly up to 28.7 µM. In a few lines:
as §1

The test system of experiment [11] is SC27B. Described as above. The conditions noted are these: P. falciparum in erythrocytes, SYBR Green DNA, 72 h; series mostly up to 28.7 µM. In a few lines:
as §1

Experiment [12] deals with TAB113. The description is as above. The conditions noted are these: P. falciparum in erythrocytes, SYBR Green DNA, 72 h; series mostly up to 28.7 µM. In a few lines:
as §1

For experiment [13], the system named is W2. The experiment is described as above. The conditions noted are these: P. falciparum in erythrocytes, SYBR Green DNA, 72 h; series mostly up to 28.7 µM. In a few lines: as §1
Experiment [14] has as its system CRL-7250. The experiment in a line: Cytotoxic Profiling of Annotated Libraries Using Quantitative High-Throughput Screening (AID 1296008). As to max response: % is scaled to controls: 0 for no effect and ±100 for the full control effect. The conditions noted are these: Five cell lines viability, CellTiter-Glo ATP luminescence, 48-72 h; max response: stronger effect = lower value. In a few lines: (§2)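 Cells exposed to compounds for 48 or 72 hr at 37 degrees Celsius. Viability read as ATP-coupled luminescence with CellTiter-Glo after 10 min at room temperature.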
For orientation: In ATP-based viability assays light output follows the ATP content of the culture.

Experiment [15] relates to HEK293. The experiment is described as above. The conditions noted are these: Five cell lines viability, CellTiter-Glo ATP luminescence, 48-72 h; max response: stronger effect = lower value. In a few lines: as §2
For experiment [16], the system named is HaCat. Described as above. The conditions noted are these: Five cell lines viability, CellTiter-Glo ATP luminescence, 48-72 h; max response: stronger effect = lower value. In a few lines:
as §2

The subject of experiment [17] is NIH3T3. The experiment is described as above. The conditions noted are these: Five cell lines viability, CellTiter-Glo ATP luminescence, 48-72 h; max response: stronger effect = lower value. In a few lines:
as §2

The test system of experiment [18] is TAB109. The experiment in a line: qHTS profiling for inhibitors of Plasmodium falciparum proliferation (AID 504749). The conditions noted are these: P. falciparum in erythrocytes, SYBR Green DNA, 72 h; series mostly up to 28.7 µM. In a few lines: as §1
(In general: In qHTS, concentration-response curves come from the screen itself.)

Experiment [19] deals with TAB165. The experiment is described as above. The conditions noted are these: P. falciparum in erythrocytes, SYBR Green DNA, 72 h; series mostly up to 28.7 µM. In a few lines: as §1
For experiment [20], the system named is KB-3-1. The experiment in a line: Cytotoxic Profiling of Annotated Libraries Using Quantitative High-Throughput Screening (AID 1296008). As to max response: % is scaled to controls: 0 for no effect and ±100 for the full control effect. The conditions noted are these: Five cell lines viability, CellTiter-Glo ATP luminescence, 48-72 h; max response: stronger effect = lower value. In a few lines: as §2
Also: nearly all actives have a fitted effect of over 60% in size.
Potency is read from the fitted curve at half-maximal effect.

As for `CCNC(=O)/C=C/c1cccc(Br)c1`, the Potency entry in experiment [1], in experiment [2], in experiment [3], in [4], in experiment [5] and in experiment [6] was “inactive” in each case. Moreover, the Potency entry in experiment [7], in experiment [8], in [9], in experiment [10], in [11] and in experiment [12] was “inactive” each time. Besides, in experiment [13], the Potency entry is “inactive”. Also, the molecule was classed as inactive in [14]. The max response in experiment [15] is -0.855%; in [16], 0.498%; in [17], -21%.

`CCCCCCCCCCCCCCCC(=O)O`: the Potency entry in experiment [1], in experiment [2], in [3], in [4], in experiment [5] and in experiment [6] was “inactive” in each case. The Potency result in [7], in [8], in [9], in experiment [10], in [11] and in experiment [18] was “inactive” throughout. For the same molecule, the Potency entry in experiment [12], in experiment [19] and in [13] was “inactive” in each case. Also, the max response in experiment [14] is -4.95%; in experiment [15] it was -5.26%; in [16], -1.81%; in experiment [17], 4.34%.

In the case of `O=C(O)P(=O)(O)O`, the Potency entry in [1], in [2], in [3], in experiment [4], in [5] and in experiment [6] was “inactive” each time. The Potency entry in experiment [7], in experiment [8], in experiment [9], in experiment [10], in experiment [11] and in [18] was “inactive” throughout. Also, the Potency result in experiment [12], in experiment [19] and in experiment [13] was “inactive” throughout. Moreover, the result in [14] was inactive. For the same molecule, the max response in experiment [15] is 0.892%; in [16], -5.53%; in [17], 4.83%.

As to `CC(=O)O[C@]1(C(C)=O)CC[C@H]2[C@@H]3C=C(Cl)C4=CC(=O)CC[C@]4(C)[C@H]3CC[C@@]21C`, the Potency was 10 µM (active) in experiment [2]; 11.2 µM (active) in experiment [5]; 11.2 µM (active) in experiment [6]; 13.5 µM (active) in experiment [9]; 8.91 µM (active) in [11]; 7.08 µM (active) in [12]. Besides, the Potency in experiment [13] was 10.7 µM (active); in experiment [15], 18.8 µM (active). For the same molecule, the Potency entry in experiment [3] and in experiment [10] was “inactive” throughout. Further, the max response in experiment [14] is -6.12%; in experiment [20], 2.1%. In addition, in experiment [16], the molecule was called inactive.

With `CCCN(CCC)S(=O)(=O)c1ccc(C(=O)O)cc1`, the Potency entry in experiment [1], in experiment [2], in [3], in experiment [4], in [5] and in [6] was “inactive” in each case. In addition, the Potency entry in experiment [7], in experiment [8], in experiment [9], in experiment [10], in experiment [11] and in experiment [18] was “inactive” each time. In addition, the Potency entry in experiment [12], in experiment [19] and in experiment [13] was “inactive” throughout. The results for the max response in experiment [14], in [15] and in experiment [20] were -3.77%, 3.98% and 20.4%, respectively. Besides, the Potency in [16] is 18.8 µM (active).

For `OCc1ccccn1`, the Potency result in experiment [1], in experiment [2], in experiment [3], in [4], in experiment [5] and in [6] was “inactive” in each case. The Potency entry in experiment [7], in experiment [8], in experiment [9], in experiment [10], in experiment [11] and in experiment [18] was “inactive” in each case. In addition, the Potency entry in experiment [12], in experiment [19] and in experiment [13] was “inactive” in each case. In addition, the values for the max response in experiment [14], in experiment [15] and in experiment [17] were -1.84%, -1.39% and -14.5%, respectively. Besides, in experiment [16], the outcome was inactive.

As for `Cc1cn([C@H]2C[C@H](F)[C@@H](CO)O2)c(=O)[nH]c1=O`, the molecule was called inactive in [14] and in experiment [16]. Moreover, the figures for the max response in [15] and in experiment [17] were 0.5% and -16.7%, respectively.

Take `CC(=O)OCC1=C(C(=O)O)N2C(=O)[C@@H](NC(=O)CSc3ccncc3)[C@H]2SC1`: the max response is -1.6% in experiment [14], 4.22% in experiment [15], 0.118% in [16] and 1.18% in [17].
